Calb FLC = affects C. albicans growth with fluconazole | C. albicans CaCi-2 (fluconazole-resistant clinical isolate) + fluconazole, Alamar Blue growth, 48 h | growth inhibition, % (no concentration beside the values) | 300,000 tested, 0.57% active | AID 1979;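 active = growth inhibition above about 58% in most replicates, limit read from the data, passing the limit was not always enough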;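 note: all wells also contain fluconazole at 8 µg/ml as a sub-toxic cotreatment; 0% = median of DMSO wells and 100% = median of geldanamycin control wells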
M18AAP inhibitor = PfM18AAP enzyme inhibition; recombinant PfM18AAP, H-Glu-NHMec fluorogenic cleavage; inhibition, % at 7.35 µM; 290,000 tested, 1.2% active;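 active = inhibition above the campaign mean inhibition over all tested compounds plus 3 SD, cut at about 28% in these data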;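 note: 0% = plate median of test compound wells and 100% = 2 mM ZnCl2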
Rin1 Abl inh = blocks binding of human Rin1 to Abl; P00519+Q13671; TR-FRET Rin1/Abl binding, biochemical; inhibition, % at 7.35 µM; 360,000 tested, 0.4% active; AID 588664; in the data active = inhibition above about 5%, passing the limit was not always enough
Target sequence (P00519 whole entry, looked up): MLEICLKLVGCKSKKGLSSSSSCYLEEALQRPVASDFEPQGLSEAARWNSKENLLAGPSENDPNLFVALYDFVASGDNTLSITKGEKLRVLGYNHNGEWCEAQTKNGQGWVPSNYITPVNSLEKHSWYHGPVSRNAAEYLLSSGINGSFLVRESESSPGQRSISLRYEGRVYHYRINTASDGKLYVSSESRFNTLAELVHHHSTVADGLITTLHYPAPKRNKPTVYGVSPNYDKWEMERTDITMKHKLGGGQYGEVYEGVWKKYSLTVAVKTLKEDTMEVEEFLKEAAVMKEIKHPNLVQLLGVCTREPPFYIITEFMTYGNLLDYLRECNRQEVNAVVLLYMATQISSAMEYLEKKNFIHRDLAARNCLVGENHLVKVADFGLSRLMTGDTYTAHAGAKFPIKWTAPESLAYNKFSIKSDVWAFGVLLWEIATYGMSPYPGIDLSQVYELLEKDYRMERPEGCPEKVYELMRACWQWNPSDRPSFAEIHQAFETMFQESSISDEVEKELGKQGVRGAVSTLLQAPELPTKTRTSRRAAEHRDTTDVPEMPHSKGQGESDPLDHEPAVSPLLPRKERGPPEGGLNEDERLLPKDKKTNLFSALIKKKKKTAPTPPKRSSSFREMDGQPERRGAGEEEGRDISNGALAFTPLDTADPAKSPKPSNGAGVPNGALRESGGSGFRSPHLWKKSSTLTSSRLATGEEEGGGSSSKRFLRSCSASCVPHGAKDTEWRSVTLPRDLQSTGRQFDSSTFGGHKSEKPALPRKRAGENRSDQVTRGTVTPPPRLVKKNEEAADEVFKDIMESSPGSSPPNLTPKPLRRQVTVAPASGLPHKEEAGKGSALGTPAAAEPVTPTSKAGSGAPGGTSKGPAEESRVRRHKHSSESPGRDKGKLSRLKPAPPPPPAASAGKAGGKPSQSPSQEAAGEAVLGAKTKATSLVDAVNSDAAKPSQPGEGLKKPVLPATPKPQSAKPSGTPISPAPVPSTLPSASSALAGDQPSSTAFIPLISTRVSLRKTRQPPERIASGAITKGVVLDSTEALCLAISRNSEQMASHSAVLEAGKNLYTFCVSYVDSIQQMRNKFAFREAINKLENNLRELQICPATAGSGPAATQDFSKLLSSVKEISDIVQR
Target sequence (Q13671 whole entry, looked up): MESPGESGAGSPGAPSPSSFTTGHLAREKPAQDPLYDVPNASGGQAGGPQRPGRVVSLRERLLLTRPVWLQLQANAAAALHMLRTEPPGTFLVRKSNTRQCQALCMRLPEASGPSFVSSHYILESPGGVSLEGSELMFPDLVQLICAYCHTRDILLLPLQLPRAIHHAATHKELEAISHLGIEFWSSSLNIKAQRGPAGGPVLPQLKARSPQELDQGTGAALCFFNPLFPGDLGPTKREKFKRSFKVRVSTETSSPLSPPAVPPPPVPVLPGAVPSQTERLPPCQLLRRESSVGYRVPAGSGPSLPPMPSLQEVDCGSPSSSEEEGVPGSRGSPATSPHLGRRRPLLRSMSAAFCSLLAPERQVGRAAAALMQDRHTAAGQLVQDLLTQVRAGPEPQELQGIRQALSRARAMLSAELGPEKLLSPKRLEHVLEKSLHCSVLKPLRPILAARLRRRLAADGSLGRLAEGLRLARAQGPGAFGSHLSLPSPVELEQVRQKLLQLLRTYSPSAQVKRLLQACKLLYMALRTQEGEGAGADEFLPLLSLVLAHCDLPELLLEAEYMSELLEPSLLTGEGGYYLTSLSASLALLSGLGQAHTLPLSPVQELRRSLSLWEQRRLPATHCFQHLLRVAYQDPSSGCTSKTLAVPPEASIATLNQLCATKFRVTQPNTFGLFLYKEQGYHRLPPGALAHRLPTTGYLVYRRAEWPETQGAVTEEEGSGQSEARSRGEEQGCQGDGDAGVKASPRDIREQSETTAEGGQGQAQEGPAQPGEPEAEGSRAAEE
CTSL1 counter = counter-screen for PFM18AAP inhibitors: inhibitors of F. hepatica cathepsin L1; recombinant F. hepatica cathepsin L1, Z-Leu-Arg-MCA fluorescence; inhibition, % at 5.96 µM; 300,000 tested, 0.49% active; AID 1906;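 active = inhibition above the mean of all tested compounds plus 3 SD, set per screening campaign, cut at about 17% in these data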;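 note: 0% = plate median of test compound wells and 100% = 1 µM Z-Phe-Ala-diazomethylketone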
Numbers without * were called inactive. Rows were chosen to be rich in hits. Some 2.1% of all compounds tested hit in one or more screens of this group.

For O=C(c1ccc([N+](=O)[O-])s1)N1CCN(c2ncccn2)CC1 the results were Rin1 Abl inh -5.
Screening O=[N+]([O-])c1ccc(NNC(=S)Nc2ccc(F)cc2)cc1 returned Calb FLC -15, M18AAP inhibitor 29*, Rin1 Abl inh 2 and CTSL1 counter -1.
Cc1ccc2nc3n(c(=O)c2c1)-c1cc2ccccc2cc1C(=O)NC3CC(C)C (centres undefined) was read as Rin1 Abl inh 0.
CCOC(=O)c1nn(-c2ccc(F)cc2)c(=O)c2c(N)scc12 was read as Calb FLC 0, M18AAP inhibitor 5, Rin1 Abl inh -1 and CTSL1 counter 15.
`CCCCCc1ccc(OCCCC[n+]2ccc(C)cc2)c(CCCCC)c1` gave Calb FLC 98*, M18AAP inhibitor 5, Rin1 Abl inh 4 and CTSL1 counter 0.
O=C(CNC(=O)c1ccccc1)OCC(=O)N1c2ccccc2Sc2ccccc21 was read as Calb FLC -1, M18AAP inhibitor 7, Rin1 Abl inh -4 and CTSL1 counter 34*.
`COc1ccc(N2CCN(C(=O)c3oc4ccccc4c3NC(=O)Cc3ccc(OC)c(OC)c3)CC2)cc1` gave Calb FLC 6, M18AAP inhibitor 4, Rin1 Abl inh 0 and CTSL1 counter -6.
For CCOCCCNC(=O)c1cc(=O)n(Cc2cccc(C)c2)c2ccccc12 the results were Calb FLC -14, M18AAP inhibitor -3, Rin1 Abl inh 1 and CTSL1 counter -1.
For O=C(NCc1cccs1)c1ccc2sc([C@@H]3O[C@H](CO)[C@H](O)[C@H](O)[C@H]3O)nc2c1 the results were Rin1 Abl inh 4.
`COc1cc(/C=N/n2c(COc3ccccc3)n[nH]c2=S)cc(Br)c1O` gave Calb FLC 15, M18AAP inhibitor 31*, Rin1 Abl inh 0 and CTSL1 counter 0.
For COc1ccc(OC)c(NC(=O)C(=O)/C=C(\O)c2cc(OC)ccc2OC)c1 the results were Calb FLC 104*, M18AAP inhibitor -1, Rin1 Abl inh -1 and CTSL1 counter 1.
COc1ccccc1NC(=O)NCCN1CCN(c2cccc(Cl)c2)CC1 was read as Calb FLC -15, M18AAP inhibitor 1, Rin1 Abl inh 0 and CTSL1 counter -6.
Screening O=C1c2c(O)cc(O)cc2O[C@H](c2ccc(O)c(O)c2)[C@H]1O returned Calb FLC -12, M18AAP inhibitor 79*, Rin1 Abl inh 1 and CTSL1 counter 5.
`Cc1cccc(N2CCN(c3nc(C)cc(C)c3C#N)CC2C)c1` (centres undefined) gave Calb FLC 90*, M18AAP inhibitor -1, Rin1 Abl inh 0 and CTSL1 counter -1.
Screening COc1ccc2nc3cc(Cl)ccc3c(Nc3cc(CN4CCCC4)c(O)c(CN4CCCC4)c3)c2n1 returned Calb FLC -19, M18AAP inhibitor 28*, Rin1 Abl inh -11 and CTSL1 counter -3.
O=C(c1cccc(Cl)c1)N1CCN(C2CCCCC2)CC1 was read as Calb FLC -1, M18AAP inhibitor -5, Rin1 Abl inh 2 and CTSL1 counter 25*.
`C=CCNC(=S)Nc1sc2c(c1C(=O)OCC)CCN(C(=O)OCC)C2` gave Calb FLC 16, M18AAP inhibitor 3, Rin1 Abl inh 3 and CTSL1 counter -5.
COCCCNC(=O)c1cccc(OC)c1OC was read as Calb FLC 5, M18AAP inhibitor -10, Rin1 Abl inh 0 and CTSL1 counter 0.
`c1ccc(Cc2nnc3sc(-c4cccnc4)nn23)cc1` gave Calb FLC 6, M18AAP inhibitor 3, Rin1 Abl inh 3 and CTSL1 counter 22*.
Screening CC(C)NC(=O)c1cc(-c2cccs2)nc2ccccc12 returned Calb FLC -32, M18AAP inhibitor -1, Rin1 Abl inh 2 and CTSL1 counter 2.
Screening O=S(=O)(c1cnc(Cl)c(Br)c1)N1CCCCCC1 returned Calb FLC -8, M18AAP inhibitor 1, Rin1 Abl inh 3 and CTSL1 counter -5.
O=S(=O)(Nc1cccc2ncccc12)c1cccs1 was read as Calb FLC 95*, M18AAP inhibitor 1, Rin1 Abl inh -4 and CTSL1 counter 4.
`N#CC1=C2SCN(Cc3ccco3)CN2C(=O)CC1c1ccc(Cl)cc1` (centres undefined) gave Calb FLC 3, M18AAP inhibitor 27, Rin1 Abl inh 2 and CTSL1 counter -1.
`Cc1ccccc1C(=O)N(C)Cc1ccccc1` gave Calb FLC -15, M18AAP inhibitor -1, Rin1 Abl inh 1 and CTSL1 counter 17*.
For CCc1ccccc1NC(=S)NNC(=O)c1ccccc1Cl the results were Calb FLC 103*, M18AAP inhibitor 0, Rin1 Abl inh 2 and CTSL1 counter 2.
For Cc1c(C(=O)N/N=C/c2ccccn2)nnn1-c1nonc1N the results were Calb FLC 1, M18AAP inhibitor -4, Rin1 Abl inh 2 and CTSL1 counter 6.
`Cc1cc(/C=N/n2c(COc3ccccc3C)nc3ccccc3c2=O)c(O)c([N+](=O)[O-])c1` gave Calb FLC 91*, M18AAP inhibitor -7, Rin1 Abl inh -1 and CTSL1 counter 2.
CCCCOC(=O)Nc1ccc(S(=O)(=O)Nc2cc(C)nc(C)n2)cc1 was read as Calb FLC -3, M18AAP inhibitor -7, Rin1 Abl inh 3 and CTSL1 counter 2.
Screening O=C(COC(=O)Cc1c(F)cccc1Cl)NNC(=O)c1ccccc1 returned Rin1 Abl inh 1.
O=C(c1ccsc1)N1CCCC(N2CCOCC2)C1 (centres undefined) was read as Calb FLC 7, M18AAP inhibitor 1, Rin1 Abl inh 3 and CTSL1 counter -3.
For Cc1occc1C(=O)NNC(=S)NCc1ccc(Cl)cc1 the results were Calb FLC 16, M18AAP inhibitor -3, Rin1 Abl inh -1 and CTSL1 counter 1.
Screening CCn1c(SC(C)C(=O)OC)nnc1-c1c[nH]c2ccccc12 (centres undefined) returned Calb FLC -6, M18AAP inhibitor -8, Rin1 Abl inh -1 and CTSL1 counter -2.
For N/C(CCS(=O)(=O)c1ccc(Cl)cc1)=N\OC(=O)c1ccccc1Cl the results were Calb FLC 4, M18AAP inhibitor -12, Rin1 Abl inh 2 and CTSL1 counter 25*.
`Cc1nn(-c2ccccc2)c(C)c1C(=O)OC/C(O)=C(\C#N)c1nc2ccccc2[nH]1` gave Calb FLC 82*, M18AAP inhibitor -2, Rin1 Abl inh -1 and CTSL1 counter 0.
`CCC(=O)c1ccccc1OCCN1CCN(CC)CC1` gave Calb FLC -3, M18AAP inhibitor 31*, Rin1 Abl inh 6 and CTSL1 counter 0.
Screening COCCCNc1nc2c(-c3ccc(C)cc3)nnn2c2ccccc12 returned Calb FLC 5, M18AAP inhibitor -8, Rin1 Abl inh 2 and CTSL1 counter -2.
`COc1ccccc1-c1nnc(Sc2nc([N+](=O)[O-])nn2C)o1` gave Calb FLC -12, M18AAP inhibitor 7, Rin1 Abl inh 6 and CTSL1 counter 77*.
Cc1cc(C(=O)CCl)c(C)n1CCc1ccc(F)cc1 was read as Calb FLC -33, M18AAP inhibitor 15, Rin1 Abl inh -1 and CTSL1 counter 23*.

Compound activity (PubChem)
